Among all 330,000 compounds or so, about 520 (0.16%) were called active. For the sample, actives were picked, then their nearest neighbours and some compounds at random. Values without a mark were called inactive.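 The calls were made as follows: active = inhibition of at least 50% in every replicate; inconclusive = best replicate reaches 50% inhibition but some replicates fall short; inactive = the rest.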
The molecules below were run against Histone acetyltransferase RTT109 (Candida albicans (strain SC5314 / ATCC MYA-2876)) (UniProt Q5AAJ8) (assay: Rtt109-Vps75 histone acetyltransferase blockade – biochemical, ThioGlo CoA-SH fluorescence, plate reader, primary screen (AID 540336)). Settings: purified Rtt109/Vps75, ThioGlo CoA-SH fluorescence, 4 h; at 34.9 µM; hits give high values.
Chain of Histone acetyltransferase RTT109 (Candida albicans (strain SC5314 / ATCC MYA-2876)) (Q5AAJ8 whole entry, looked up): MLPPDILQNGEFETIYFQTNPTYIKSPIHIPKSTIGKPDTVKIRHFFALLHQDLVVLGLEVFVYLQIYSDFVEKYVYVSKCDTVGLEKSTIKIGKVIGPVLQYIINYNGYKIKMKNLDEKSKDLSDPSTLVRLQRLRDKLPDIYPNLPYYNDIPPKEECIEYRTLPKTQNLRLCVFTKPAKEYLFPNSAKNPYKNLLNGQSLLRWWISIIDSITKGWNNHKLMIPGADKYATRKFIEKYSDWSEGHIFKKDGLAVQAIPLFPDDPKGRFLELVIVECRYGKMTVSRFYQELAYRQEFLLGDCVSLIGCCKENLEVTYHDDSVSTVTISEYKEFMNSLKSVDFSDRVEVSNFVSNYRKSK
For `CC(C)(C)c1nnc2sc(SCC(O)=C(C#N)c3nc4ccccc4[nH]3)nn2c1=O`, the inhibition was -1.69%.
Molecule `COc1ccccc1N(CC(=O)Nc1c(C)n(C)n(-c2ccccc2)c1=O)S(=O)(=O)c1ccccc1` has an inhibition of 33.3%.
`C=CCN1C=C(C(=O)c2ccccc2)C(=O)CC1` was tested, and the inhibition was 9.46%.
Work on `O=c1[nH]n2c(-c3ccccc3)nc(O)c2c2ccccc12` yielded an inhibition of -9.47%.
Molecule `O=C1CC(C(=O)O)NC(=S)N1` (stereo unspecified) has an inhibition of -12.1%.
`Cc1ccc2[nH]c(=O)c(CN(CCCN(C)C)C(=O)Nc3cccc(Cl)c3)cc2c1` showed an inhibition of 6.58%.
In the case of `CC1CCN(CC(O)COc2ccc(C(=O)c3ccccc3)cc2)CC1` (stereo unspecified), the inhibition is reported as 0.839%.
`Cc1cccc(C2c3c(n(C)c(=O)n(C)c3=O)N=C3c4ccccc4C(=O)C32)c1` (stereo unspecified) gave an inhibition of 29.8%.
With `O=C(CC(=O)c1cccnc1)c1ccccc1` the inhibition was 5.8%.
For `CCN(CC(=O)Nc1c(F)cccc1F)C(=O)Cc1cccs1`, the inhibition was -5.91%.
Molecule `S=C(Nc1ccccc1)Nc1ccc2ccccc2c1` has an inhibition of 0.68%.
Work on `CCN(Cc1cc2cc(C)ccc2[nH]c1=O)S(=O)(=O)c1ccccc1` yielded an inhibition of 6.13%.
In the case of `FC(F)(F)c1ccc(-c2cccc3c2C2CC3CCN2Cc2ccccc2)cc1` (stereo unspecified), the inhibition is reported as -0.156%.
Work on `COc1ccc2c(c1)C(=O)CC(c1ccccc1)O2` (stereo unspecified) yielded an inhibition of -1.45%.
`O=C(O)C(=Cc1ccccc1[N+](=O)[O-])c1ccccc1` showed an inhibition of -1.92%.
Work on `CC(=O)Nc1c2c(nn1-c1cccc(C)c1)CSC2` yielded an inhibition of -4.46%.
With `CC/C(=C\c1ccc(Cl)cc1)c1ccncc1` the inhibition was -6.6%.
For `Cc1cccc(-n2c(=O)c3c(C)c(C)sc3n(CC(N)=O)c2=O)c1`, the inhibition was -1.94%.
`CCOC(=O)CCC(NC(=O)c1ccc(CNc2nc3cc(C(F)(F)F)ccc3nc2C(=O)OCC)cc1)C(=O)OCC` (stereo unspecified) was tested, and the inhibition was 9.24%.
For `COc1cc2c(cc1O)C(SC)=NC(C)(C)C2`, the inhibition was 85% (active).
For `CC(C)c1ccc(C=NNc2ccc([N+](=O)[O-])cn2)cc1`, the inhibition was 4.1%.
Work on `O=C(c1cccnc1)N(Cc1ccccc1)C(=O)c1cccnc1` yielded an inhibition of 7.15%.
`O=C(NCCCN1CCN(c2ccccc2F)CC1)C1CCC(=O)N1C1CCCCC1` (stereo unspecified) was tested, and the inhibition was 58.1% (active).
`O=[N+]([O-])c1ccc(NS(=O)(=O)c2ccccc2)c(Cl)c1` showed an inhibition of -7.39%.
`COc1ccc(N(C(=O)c2cccnc2)S(=O)(=O)c2ccc(OC)c(OC)c2)cc1` was tested, and the inhibition was -7.79%.
Molecule `O=C(NCCCN1CCCCCC1)C1CC(=O)N(C2CCCC2)C1` (stereo unspecified) has an inhibition of 32.5%.
In the case of `O=[N+]([O-])c1ccc(COc2ccccc2CN2CCOCC2)cc1`, the inhibition is reported as 9.55%.
`O=[N+]([O-])c1cc2ccccc2nc1-c1ccccc1` showed an inhibition of 2.85%.
Work on `CC(=NNC(=S)N1CCCCCC1)c1ccccn1` yielded an inhibition of 16.2%.
With `COc1cccc2oc(CCc3ccccc3)cc(=O)c12` the inhibition was -16.8%.
For `CC(C)=CCc1ccc(O)c(=O)cc1C(C)C`, the inhibition was 6.99%.
With `NC(=O)C1(Nc2ccccc2Cl)CCCC1` the inhibition was -1.87%.
For `COc1ccc(CCNC(=O)CSc2nc(-c3ccc(OC)c(OC)c3)ccc2C#N)cc1`, the inhibition was 0.0988%.
For `COc1ccccc1NC(=O)CSc1nc2sc3c(c2c(=O)n1-c1ccccc1)CCN(C)C3`, the inhibition was 59.4% (active).
In the case of `CCC1([N+](=O)[O-])COC(c2ccc(C)cc2)OC1` (stereo unspecified), the inhibition is reported as -3.32%.
In the case of `CCOC(=O)Cc1csc(NC(=O)CSc2nc(C)cc(=O)[nH]2)n1`, the inhibition is reported as 66.2% (active).
For `CC(C(=O)Nc1ccc(O)c(C(=O)O)c1)N1C(=O)/C(=C/c2cccs2)SC1=S` (stereo unspecified), the inhibition was 81.1% (active).
With `Cc1ccc(C(=O)CNc2ccc(F)cc2)cc1` the inhibition was -2.53%.
Molecule `Cc1nn(-c2ncccn2)c2c1C(=O)CC(C)(C)C2Br` (stereo unspecified) has an inhibition of 8.81%.
`Cc1cc(C)c2c(NC(=O)C3CC3)nn(C)c2n1` showed an inhibition of -4.52%.
Molecule `N#Cc1c(NC(=O)C2CC(Cl)=CCC2C(=O)O)sc2c1CCCCC2` (stereo unspecified) has an inhibition of -0.566%.
`COc1ccc(CCC(=O)Nc2ccc(Cl)c(S(=O)(=O)N3CCOCC3)c2)cc1OC` was tested, and the inhibition was 4.5%.
Work on `COc1ccc(S(=O)(=O)NC(C)C(=O)Nc2cccc([N+](=O)[O-])c2)cc1` (stereo unspecified) yielded an inhibition of -0.177%.
With `Cc1ccccc1Nc1nc(-c2cccnc2)cs1` the inhibition was -4.39%.
In the case of `COc1ccccc1NC(=O)C[n+]1ccccc1`, the inhibition is reported as -9.21%.
Molecule `COC(=O)c1c(NC(=O)CSc2nncs2)sc2c1CCCCC2` has an inhibition of -2.31%.
`COc1cc2c(cc1OC)C(C(C)C)=NC(C)(C)C2` gave an inhibition of -260%.
Molecule `O=C(O)/C=C\C(=O)Nc1ccc(OCc2ccccc2)cc1` has an inhibition of 3.12%.
Molecule `OCCN1CCN(CCO)C1=S` has an inhibition of -2.55%.
`Cc1c(CCO)sc[n+]1CC(=O)OC12CC3CC(CC(C3)C1)C2` gave an inhibition of 2.54%.
In the case of `O=C(O)c1ccc(NN=CC2=C(N3CCOCC3)/C(=C/c3ccccc3)CC2)cc1`, the inhibition is reported as -15.5%.
With `CSc1ccc(NC(=O)/C=C/C(=O)O)cc1` the inhibition was 63.6% (active).
Molecule `CN(C(=O)CN1C(=O)/C(=C/c2ccc(Cl)cc2)SC1=S)C1CCS(=O)(=O)C1` (stereo unspecified) has an inhibition of -24.5%.
In the case of `CCC(C)C1(C2CCCC2)NC(=O)NC1=O` (stereo unspecified), the inhibition is reported as -0.893%.
With `O=C1OCC2=C1C(c1ccc(Cl)cc1)c1cc3c(cc1O2)OCO3` (stereo unspecified) the inhibition was 8.44%.
`COc1ccc(CN2CC(C(=O)NCCN3CCN(c4ccccc4F)CC3)CC2=O)cc1` (stereo unspecified) was tested, and the inhibition was -11.1%.
With `FC(F)(F)C1CCCN(c2nsc3ccccc23)C1` (stereo unspecified) the inhibition was 129% (active).
Molecule `C[C@H](O)[C@@H]1C(=O)N2CCc3ccc(N4CCOCC4)cc3[C@@H]2C[C@@H]1N(C)C(=O)C(C)(C)C` has an inhibition of 0.072%.
For `CCCCN(C(=O)CSCc1ccc(C)cc1)c1c(N)n(Cc2ccccc2)c(=O)[nH]c1=O`, the inhibition was -4.15%.
For `NC(=S)NN=C1CCCC(C(F)(F)F)C1` (stereo unspecified), the inhibition was 6.12%.
In the case of `CC1C(C)N(C(=O)CCl)c2ccccc2N1C(=O)CCl` (stereo unspecified), the inhibition is reported as -6.55%.
